Screens (PubChem BioAssay)
Autofluor counter – compound fluorescence in toxin protease inhibitor counterscreen; AID 624483; compound autofluorescence counterscreen, microsphere flow cytometry; hits give high values; fluorescence intensity (test concentration not listed); 360,000 compounds, 3.1% hits; in the data active = fluorescence intensity above about 16000; inconclusive = no clear call, values can overlap the other calls
Anthrax LF prot – blocks Bacillus anthracis lethal factor protease | P15917 | multiplex microsphere protease cleavage assay, LF | inhibition, % at 10 µM | 360,000 compounds, 0.12% hits | AID 588501; also: plate controls were buffer without enzyme for full effect and enzyme alone for no effect
BoNT A protease – inhibitors of Botulinum neurotoxin A light chain protease. 360,000 compounds, 0.17% hits. multiplex microsphere protease substrate cleavage, flow cytometry. inhibition, % at 10 µM. AID 588499; also: plate controls were buffer without enzyme for full effect and enzyme alone for no effect
BoNT-F LC inh – BoNT F light chain protease inhibition; Multiplex microsphere protease cleavage assay, flow cytometry; inhibition, % at 10 µM; 360,000 compounds, 0.22% hits; in the data active = inhibition above about 35%, passing the limit was not always enough; inconclusive = no clear call, values can overlap the other calls; also: plate controls were buffer without enzyme for full effect and enzyme alone for no effect
CCHF vOTU inh – blocks the CCHF virus ovarian tumor domain protease. inhibition, % at 11.5 µM. AID 651958. CCHFV vOTU protease, Pep-AMC fluorescence. 370,000 compounds, 0.55% hits; in the data active = inhibition above about 30%; also: 0% = vehicle wells with enzyme and 100% = no enzyme wells
3CLpro inhibitor – SARS-CoV 3CLpro protease inhibition | P0C6X7 | recombinant SARS-CoV 3CLpro, quenched FRET peptide cleavage | inhibition, % at 6 µM | 290,000 compounds, 0.14% hits | AID 1706; in the data active = inhibition above about 12%
* = called active by the depositor. Hits are enriched below; roughly 3.9% of the tested compounds scored in any of these assays. Rule as the data show it, unless noted: active = inhibition above about 30%; inconclusive = no clear call, values can overlap the other calls; inactive = below that.

What do the screens show for `Cc1ccc2nc(N/N=C/c3ccccc3C#N)nc(-c3ccccc3)c2c1`?
Autofluor counter: 17384*; Anthrax LF prot: -2.8; BoNT A protease: -1.8; BoNT-F LC inh: -5.4; 3CLpro inhibitor: 2.2

Results for O=C(CSc1ncn(-c2ccccc2)n1)Nc1nc(-c2ccccc2)cs1 ?
Autofluor counter: 20833*; Anthrax LF prot: -10.5; BoNT A protease: inconclusive; BoNT-F LC inh: 0.7; CCHF vOTU inh: 2.7; 3CLpro inhibitor: 3.5

What do the screens show for `CC(/C=C/c1ccccc1)=N\Nc1nc(-c2ccccc2)cs1`?
Autofluor counter: 24306*; Anthrax LF prot: -3.4; BoNT A protease: -2.7; BoNT-F LC inh: -4.2; CCHF vOTU inh: 3.0; 3CLpro inhibitor: -4.6

What do the screens show for `O=C(NNc1ccc([N+](=O)[O-])cc1)C12CC3CC(CC(C3)C1)C2`?
Autofluor counter: 20243*; Anthrax LF prot: -0.4; BoNT A protease: -0.9; BoNT-F LC inh: -3.2; CCHF vOTU inh: 9.0; 3CLpro inhibitor: 1.9

Results for c1ccc(Cn2nnc3c(NCCN4CCOCC4)ncnc32)cc1 ?
Autofluor counter: 22975*; Anthrax LF prot: 0.8; BoNT A protease: 0.9; BoNT-F LC inh: 0.7; CCHF vOTU inh: -8.0; 3CLpro inhibitor: 3.4

What do the screens show for `Cc1ccc(NC(=O)CSC2=C(C#N)C(c3ccc4c(c3)OCO4)CC(=O)N2)cc1C` (stereo unspecified)?
Autofluor counter: 22137*; Anthrax LF prot: -6.7; BoNT A protease: 2.0; BoNT-F LC inh: 4.4; 3CLpro inhibitor: -3.6

Results for COc1cccc(NC(=S)NCc2ccc3c(c2)cc(C)n3C)c1 ?
Autofluor counter: 2002; Anthrax LF prot: -83.8; BoNT A protease: 53.6*; BoNT-F LC inh: -120.7; CCHF vOTU inh: -0.1; 3CLpro inhibitor: 4.2

How did Cc1occc1C(=O)N1CCC2(CC1)OCCO2 do in these assays?
Autofluor counter: 23817*; Anthrax LF prot: -1.2; BoNT A protease: inconclusive; BoNT-F LC inh: -1.1; CCHF vOTU inh: -2.8; 3CLpro inhibitor: -0.2

How did O=C(CCC(=O)OCC(=O)c1ccc(Br)cc1)Nc1ccc(Br)c2cccnc12 do in these assays?
Autofluor counter: 18928*; Anthrax LF prot: -8.5; BoNT A protease: 2.7; BoNT-F LC inh: 2.9; CCHF vOTU inh: -8.2; 3CLpro inhibitor: -0.4

How did Cc1ccc(CNC(=O)C2CCC(=O)N2Cc2ccc(F)cc2)cc1 (stereo unspecified) do in these assays?
Autofluor counter: 4049; Anthrax LF prot: -4.2; BoNT A protease: -4.2; BoNT-F LC inh: 7.5; CCHF vOTU inh: 9.7; 3CLpro inhibitor: -2.2

Results for Cc1nn(C)c(=O)n1-c1ccccc1 ?
Autofluor counter: 3995; Anthrax LF prot: -5.7; BoNT A protease: -0.7; BoNT-F LC inh: -2.1; CCHF vOTU inh: -4.3; 3CLpro inhibitor: 4.3

What do the screens show for `COc1ccc(CCN(Cc2cccs2)S(=O)(=O)c2ccc(C)c(C)c2)cc1OC`?
CCHF vOTU inh: 7.8

What do the screens show for `NC(=O)c1ncn([C@@H]2O[C@H](C(=O)N3CCN(Cc4ccccn4)CC3)[C@@H](O)[C@H]2O)n1`?
CCHF vOTU inh: 8.4

Results for O=c1ncn(-c2cccc(F)c2)c2ncccc12 ?
Autofluor counter: 19821*; Anthrax LF prot: -0.2; BoNT A protease: inconclusive; BoNT-F LC inh: 1.1; CCHF vOTU inh: 14.2; 3CLpro inhibitor: 5.6

What do the screens show for `CCc1c(C)nc(N)nc1N1N=C1SC`?
Autofluor counter: 5437; Anthrax LF prot: 2.7; BoNT A protease: -0.6; BoNT-F LC inh: -1.3; CCHF vOTU inh: -1.9; 3CLpro inhibitor: -2.4

How did CC1(C)CC(=O)C2=C(C1)NC(=O)C21C(C(=O)OC(C)(C)C)=C(N)Oc2ccc(Br)cc21 (stereo unspecified) do in these assays?
Autofluor counter: 22960*; Anthrax LF prot: 0.0; BoNT A protease: 1.6; BoNT-F LC inh: 2.6; CCHF vOTU inh: -2.1; 3CLpro inhibitor: -2.6

What do the screens show for `O=C(Nc1cccc(O)c1)c1cnn2cccnc12`?
Autofluor counter: 19751*; Anthrax LF prot: -3.3; BoNT A protease: 2.1; BoNT-F LC inh: 0.2; CCHF vOTU inh: -9.4; 3CLpro inhibitor: 1.5

What do the screens show for `N#CCSc1nc2c(sc(=S)n2Cc2ccco2)c(=O)n1-c1ccc(F)cc1`?
Autofluor counter: 21835*; Anthrax LF prot: -2.4; BoNT A protease: -2.6; BoNT-F LC inh: -5.3; CCHF vOTU inh: -6.4; 3CLpro inhibitor: 2.5

What do the screens show for `Cc1cc(S(=O)(=O)NCc2ccco2)c(C)s1`?
Autofluor counter: 2959; Anthrax LF prot: 0.5; BoNT A protease: 0.5; BoNT-F LC inh: 3.7; CCHF vOTU inh: 14.0; 3CLpro inhibitor: -3.5

What do the screens show for `COc1cc(S(=O)(=O)Nc2c(C)cc(C)cc2C)ccc1Cl`?
Autofluor counter: 17705*; Anthrax LF prot: -11.8; BoNT A protease: 5.3; BoNT-F LC inh: 3.8; CCHF vOTU inh: 5.1; 3CLpro inhibitor: -1.5

What do the screens show for `COc1ccc(-n2c(SCC(=O)N(CC(C)C)CC(C)C)nnc2-c2ccncc2)cc1`?
CCHF vOTU inh: 5.5

What do the screens show for `Cc1cc(/C=C\c2ccc3cc(N(C)C)ccc3[n+]2C)c(C)n1-c1ccccc1`?
Autofluor counter: 3555; Anthrax LF prot: -106.6; BoNT A protease: 16.3; BoNT-F LC inh: active

What do the screens show for `COc1ccc(C(=O)OCCCN(C)C2CN(Cc3cn(Cc4ccccc4Cl)nn3)S(=O)(=O)C2)cc1OC` (stereo unspecified)?
CCHF vOTU inh: 6.0

What do the screens show for `Oc1ccc(Br)cc1CNc1cccc2cccnc12`?
Autofluor counter: 3766; Anthrax LF prot: -2.5; BoNT A protease: -2.3; BoNT-F LC inh: inconclusive; CCHF vOTU inh: 17.8; 3CLpro inhibitor: -1.5

Results for Cc1ccc(C(=O)c2oc3nc(C)cc(C)c3c2N)cc1 ?
Autofluor counter: 5983; Anthrax LF prot: -2.4; BoNT A protease: -1.1; BoNT-F LC inh: -9.4; CCHF vOTU inh: 0.3; 3CLpro inhibitor: 0.6

How did CCOc1ccc2cc(C#N)c(SCC(=O)N3CCC(C)CC3)nc2c1 do in these assays?
Autofluor counter: 23801*; Anthrax LF prot: 1.5; BoNT A protease: -1.8; BoNT-F LC inh: -2.3; CCHF vOTU inh: -1.7; 3CLpro inhibitor: -2.4

What do the screens show for `CCN(CC(=O)Nc1ccc2c(c1)OCCO2)S(=O)(=O)c1cccs1`?
CCHF vOTU inh: 5.0; 3CLpro inhibitor: 1.5

Results for O=C(Nc1ccncc1)c1cn(-c2ccccc2)nc1-c1cccs1 ?
Autofluor counter: inconclusive; Anthrax LF prot: -1.6; BoNT A protease: -1.4; BoNT-F LC inh: -21.3; CCHF vOTU inh: -0.1; 3CLpro inhibitor: -3.1

How did O=C(CCS(=O)(=O)c1ccc(Br)s1)NC1CCCC1 do in these assays?
Autofluor counter: 9491; Anthrax LF prot: 2.1; BoNT A protease: 0.1; BoNT-F LC inh: 0.1; CCHF vOTU inh: -10.1; 3CLpro inhibitor: -2.5

Results for Cc1cccc(C)c1NC(=O)C1C2C=CC(C2)C1C(=O)NCc1ccccn1 (stereo unspecified) ?
Autofluor counter: 7602; Anthrax LF prot: -3.2; BoNT A protease: -1.1; BoNT-F LC inh: -1.9; CCHF vOTU inh: -15.0; 3CLpro inhibitor: 2.6
